Experimental data taken from PubChem BioAssay AID1159580 (chemical genetic matrix, 2015).
In all, about 5,500 compounds went through this assay and about 2,000 (36%) were called active. About 18% were inconclusive and are not listed. No stated cut-off is given here; in the data, active means normalized growth mostly below about 0.91 (no sharp cut-off); inconclusive means no clear call, values can overlap the other calls; inactive means mostly above about 0.92. The list shows a part of the results.

Assay: chemical genetic growth profiling, strain panel (AID 1159580);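 further: tested at 20 µM; growth read once vehicle control cultures reached saturation at 30 °C; 1 = growth at the plate median or of vehicle wells; lower values mean less growth of the strain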
Conditions: S. cerevisiae deletion strains, growth OD

Measured: normalized growth

O=C1/C(=C/c2cccs2)COc2ccccc21
active: locus YBL105C, strain PKC1, hits give low values 0.899 | locus YDL101C, strain DUN1, hits give low values 0.908 | locus YHR030C, strain SLT2, hits give low values 0.778 | locus YIL147C, strain SLN1, hits give low values 0.891 | locus YJR066W, strain TOR1 (second series), hits give low values 0.603 | locus YLR113W, strain HOG1, hits give low values 0.667 | locus YOR329C, strain SCD5, hits give low values 0.9 | locus YPL209C, strain IPL1, hits give low values 0.894 | locus YPL256C, strain CLN2, hits give low values 0.802
inactive: locus YAR019C, strain CDC15, hits give low values 0.903 | locus YBR135W, strain CKS1, hits give low values 0.913 | locus YBR136W, strain MEC1, hits give low values 0.899 | locus YBR160W, strain CDC28, hits give low values 0.908 | locus YDL017W, strain CDC7, hits give low values 0.911 | locus YDL028C, strain MPS1, hits give low values 0.9 | locus YDL108W, strain KIN28, hits give low values 0.901 | locus YDL132W, strain cdc53, hits give low values 0.902 | locus YDL214C, strain PRR2, hits give low values 0.793 | locus YDR052C, strain DBF4, hits give low values 0.93 | locus YDR054C, strain cdc34, hits give low values 0.88 | locus YDR226W, strain ADK1, hits give low values 0.901 | locus YDR477W, strain SNF1, hits give low values 0.779 | locus YER123W, strain YCK3, hits give low values 0.73 | locus YER133W, strain GLC7, hits give low values 0.765 | locus YFL009W, strain cdc4, hits give low values 0.901 | locus YFL029C, strain CAK1, hits give low values 0.897 | locus YFR003C, strain YPI1, hits give low values 0.906 | locus YFR019W, strain FAB1, hits give low values 0.884 | locus YFR028C, strain CDC14, hits give low values 0.901 | locus YGR040W, strain KSS1, hits give low values 0.766 | locus YGR052W, strain FMP48, hits give low values 0.767 | locus YGR092W, strain DBF2, hits give low values 0.684 | locus YHR079C, strain IRE1, hits give low values 0.871 | locus YHR082C, strain KSP1, hits give low values 0.735 | locus YHR205W, strain SCH9, hits give low values 0.783 | locus YJL095W, strain BCK1, hits give low values 0.832 | locus YJL128C, strain PBS2, hits give low values 0.873 | locus YJL157C, strain FAR1, hits give low values 0.789 | locus YJR016C, strain ILV3, hits give low values 0.9 | locus YJR066W, strain TOR1, hits give low values 0.762 | locus YKL048C, strain ELM1, hits give low values 0.873 | locus YKL067W, strain YNK1, hits give low values 0.831 | locus YKL101W, strain HSL1, hits give low values 0.829 | locus YKL193C, strain SDS22, hits give low values 0.901 | locus YKL203C, strain TOR2, hits give low values 0.853 | locus YLR133W, strain CKI1, hits give low values 0.86 | locus YLR403W, strain SFP1, hits give low values 0.796 | locus YML070W, strain DAK1, hits give low values 0.802 | locus YMR001C, strain CDC5, hits give low values 0.895 | locus YMR205C, strain PFK2 (second series), hits give low values 0.831 | locus YMR277W, strain FCP1, hits give low values 0.909 | locus YNL006W, strain LST8, hits give low values 0.916 | locus YNL020C, strain ARK1, hits give low values 0.839 | locus YNL161W, strain CBK1, hits give low values 0.906 | locus YNL183C, strain NPR1, hits give low values 0.763 | locus YNL207W, strain RIO2, hits give low values 0.9 | locus YNL222W, strain SSU72, hits give low values 0.91 | locus YNL307C, strain MCK1 (second series), hits give low values 0.803 | locus YOL078W, strain AVO1, hits give low values 0.906 | locus YOL136C, strain PFK27, hits give low values 0.816 | locus YOR061W, strain CKA2, hits give low values 0.813 | locus YOR119C, strain RIO1, hits give low values 0.833 | locus YOR231W, strain MKK1, hits give low values 0.82 | locus YPL031C, strain PHO85, hits give low values 0.756 | locus YPL153C, strain RAD53, hits give low values 0.777 | locus YPL204W, strain HRR25, hits give low values 0.786 | locus YPR025C, strain CCL1, hits give low values 0.911 | locus YPR106W, strain ISR1, hits give low values 0.901 | locus YPR111W, strain DBF20, hits give low values 0.907 | strain NNK1, hits give low values 0.906 | strain TSCII, hits give low values 0.895
